Assay outcomes deposited in PubChem BioAssay by NMMLSC.
Sampled rows, rich in hits. Any-hit rate of the full collection: about 3.5%.
BoNT-A LC inh2: BoNT/A light chain protease inhibitors, primary screen, biochemical, flow cytometry, MLPCN library. inhibition, % at 10 µM. multiplex microsphere protease substrate cleavage. 360,000 tested, 0.17% active; in the data active means inhibition above about 30%; inconclusive means no clear call, values can overlap the other calls; further: plate controls were buffer without enzyme for full effect and enzyme alone for no effect
Anthrax LF prot: Bacillus anthracis LF protease inhibitors, primary screen, biochemical, multiplex microsphere, MLPCN library. multiplex microsphere protease cleavage assay. 360,000 tested, 0.12% active. Lethal factor (Bacillus anthracis), P15917. inhibition, % at 10 µM; in the data active means inhibition above about 30%; inconclusive means no clear call, values can overlap the other calls; further: plate controls were buffer without enzyme for full effect and enzyme alone for no effect
Target sequence (P15917 whole entry, looked up): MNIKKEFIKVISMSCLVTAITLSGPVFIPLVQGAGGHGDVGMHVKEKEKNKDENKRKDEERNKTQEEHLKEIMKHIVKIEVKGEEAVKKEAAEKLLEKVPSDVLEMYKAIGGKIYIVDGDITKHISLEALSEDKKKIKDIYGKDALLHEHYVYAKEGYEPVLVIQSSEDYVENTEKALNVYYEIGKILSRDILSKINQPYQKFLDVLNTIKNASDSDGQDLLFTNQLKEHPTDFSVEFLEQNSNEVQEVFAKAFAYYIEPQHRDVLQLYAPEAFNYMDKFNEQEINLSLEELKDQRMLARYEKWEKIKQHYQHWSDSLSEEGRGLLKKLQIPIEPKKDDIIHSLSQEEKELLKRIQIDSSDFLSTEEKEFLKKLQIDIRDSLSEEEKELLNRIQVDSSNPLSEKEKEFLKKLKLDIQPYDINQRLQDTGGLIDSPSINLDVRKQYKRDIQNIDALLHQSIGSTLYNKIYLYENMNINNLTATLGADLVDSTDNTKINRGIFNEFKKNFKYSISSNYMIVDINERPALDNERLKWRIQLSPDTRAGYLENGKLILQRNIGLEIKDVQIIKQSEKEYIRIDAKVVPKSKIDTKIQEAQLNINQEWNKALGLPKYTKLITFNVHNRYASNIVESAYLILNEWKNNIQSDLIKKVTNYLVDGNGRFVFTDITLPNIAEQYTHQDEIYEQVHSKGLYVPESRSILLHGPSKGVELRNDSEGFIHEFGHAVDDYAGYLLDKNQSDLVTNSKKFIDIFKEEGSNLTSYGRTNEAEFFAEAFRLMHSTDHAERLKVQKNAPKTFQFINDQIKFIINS
Bead autofluor: counter-screen for toxin protease inhibitors: compound fluorescence. compound autofluorescence counterscreen, microsphere flow cytometry; stronger effect = higher value. fluorescence intensity (test concentration not listed). 360,000 tested, 3.1% active; in the data active means fluorescence intensity above about 16000; inconclusive means no clear call, values can overlap the other calls
BoNT-F LC inh: BoNT/F light chain protease inhibitors, primary screen, biochemical, flow cytometry, MLPCN library; 360,000 tested, 0.22% active; Botulinum neurotoxin type F light chain protease (Clostridium botulinum); inhibition, % at 10 µM; Multiplex microsphere protease cleavage assay; in the data active means inhibition above about 35%, passing the limit was not always enough; inconclusive means no clear call, values can overlap the other calls; further: plate controls were buffer without enzyme for full effect and enzyme alone for no effect
BoNTA LC inh 1: BoNT/A light chain protease inhibitors, confirmation, biochemical, flow cytometry, cherry pick 1. shares compounds with BoNT-F LC inh. inhibition, % at 10 µM. 720 tested, 3% active. multiplex microsphere protease assay; in the data active means inhibition above about 32%
BoNTF LC inh 1: BoNT/F light chain protease inhibitors, confirmation, biochemical, flow cytometry, cherry pick 1 | 720 tested, under 10 active | multiplex microsphere protease cleavage assay | AID 602140, 2011 | shares compounds with BoNT-F LC inh | inhibition, % at 10 µM
Anthrax LF CP1: Bacillus anthracis LF protease inhibitors, confirmation, biochemical, multiplex microsphere, cherry pick 1. AID 602142, 2011. shares compounds with BoNT-F LC inh. multiplex microsphere protease cleavage assay. inhibition, % at 10 µM. 720 tested, under 10 active
Numbers without * were called inactive; ? = inconclusive; · = no result given. Unless noted, how the calls were made is not given here.

SMILES	BoNT-A LC inh2	Anthrax LF prot	Bead autofluor	BoNT-F LC inh	BoNTA LC inh 1	BoNTF LC inh 1	Anthrax LF CP1
O=C(CN1CCCCC1)Nc1ccc(S(=O)(=O)c2ccc(NC(=O)CN3CCCCC3)cc2)cc1	0	-14	3962	-3	·	·	·
Cc1cc(Nc2cccc(F)c2)nc(N2CCOCC2)n1	-3	-2	3819	42*	0	-1	-4
Clc1ccccc1-c1nnc2n1CCCCC2	-10	37*	3259	-17	0	5	2
COc1ccc(C(=O)Nn2c(C)nc3ccccc3c2=O)cc1	-3	1	4471	?	·	·	·
O=C(c1ccccc1)c1sc(N2CCCCCC2)nc1-c1ccccc1	54*	34*	1944	33	10	-3	2
COc1cc(C(=O)NCc2ccc3[nH]c(C)cc3c2)cc(OC)c1OC	53*	-36	2596	-70	0	-12	-4
CCSc1ncnc2c1sc1nc3c(cc12)COC(C)(C)C3	3	2	2577	36*	-1	-8	-4
CCN(Cc1ccccc1)C(c1cc2cc(C)ccc2[nH]c1=O)c1nnnn1CCOC (stereo not drawn)	1	-2	4288	5	1	-1	1
CCCC(=O)Nc1nnc(SCC(=O)NCc2ccc3c(c2)OCO3)s1	7	-4	4423	40*	-1	-6	-5
O=S(=O)(c1ccc2ccccc2c1)N1CCN(C2Cc3ccccc3C2)CC1	0	1	2310	4	·	·	·
CCN(CC)c1nc2cc(OC)ccc2cc1C#N	31*	19	5562	23	3	2	-2
COc1ccc(/C=C/c2cc(C(F)(F)F)on2)cc1	0	10	3409	40*	-1	-4	-5
Cc1ccc(NC(=O)Cc2ccc(Cl)cc2)nc1	3	47*	?	?	-2	-6	-1
Nc1c(N2CCCC2)cc(Cl)c2nonc12	0	-40	9434	-47	·	·	·
CC(C)c1ccc(OCC(=O)Nc2ccc3oc(=O)ccc3c2)cc1	-4	-4	6376	-10	·	·	·
CCn1c(=O)c(C(=O)Nc2cccnc2)c(O)c2ccccc21	5	4	6137	40*	-2	-3	1
Cc1ccc(C)c2nc3sc(C(=O)N4CCOCC4)c(N)c3cc12	5	-1	2399	1	2	-2	0
C=CCNc1ncnc2c1ncn2[C@H]1CN(Cc2ccc(-c3ccccc3)cc2)C[C@@H](CO)O1	0	1	3520	2	·	·	·
Cc1ccc(CNC(=O)C2CCN(c3nnc(N4CCCC4=O)s3)CC2)cc1	0	-5	4177	-8	·	·	·
COC(=O)C1=C(C)N=C2SCCC(=O)N2C1c1ccc(OC(=O)c2ccco2)cc1 (stereo not drawn)	-1	-6	2398	-2	·	·	·
COc1ccc(C(=O)NCc2nnc(SCC(=O)N3CCc4ccccc43)n2CCc2ccccc2)cc1	0	0	2072	-3	·	·	·
CCc1ccc(-c2cc(C(F)(F)F)n3nc(C(=O)Nc4cnn(Cc5ccc(C)cc5)c4)cc3n2)s1	7	0	11288	3	3	5	3
Cc1ccccc1Cn1cc(NC(=O)c2cc3nc(-c4ccco4)cc(C(F)(F)F)n3n2)cn1	0	-2	2908	12	1	0	-3
COc1ccc(CNC(=O)Cc2c[nH]c3ccccc23)cc1OC	-3	7	4107	-6	·	·	·
COc1ccc(CCNC(=O)c2ccc3c(c2)OCCO3)cc1	0	-5	3469	-2	·	·	·
SMILES	BoNT-A LC inh2	Anthrax LF prot	Bead autofluor	BoNT-F LC inh	BoNTA LC inh 1	BoNTF LC inh 1	Anthrax LF CP1
O=C(CSC1=NS(=O)(=O)c2ccccc2N1)NCc1ccc(F)cc1	5	1	?	2	·	·	·
COC(=O)C1Cc2c([nH]c3ccccc23)C2(CCN(Cc3ccccc3)CC2)N1 (stereo not drawn)	4	6	7106	41*	1	1	2
CCOc1ccccc1CNC(=O)C1CCN(c2nnc(C)c3c(C)n(-c4ccc(C)cc4)nc23)CC1	-2	4	12373	11	·	·	·
CCOC(=O)C1CCN(CCC(=O)Nc2cc(C)ccc2C)CC1	1	42*	3509	?	0	-1	-5
O=C(CC(=O)Nc1cc(Cl)ccc1Cl)Nc1cc(Cl)ccc1Cl	-2	-14	3960	18	·	·	·
Cc1ccccc1OCC(=O)Nc1nnc(C2CCCCC2)s1	-1	-2	2965	47*	-1	-3	-2
CC1CCN(CCCNC(=O)C2CCC(CNS(=O)(=O)c3ccccc3)CC2)CC1 (stereo not drawn)	-3	-1	6737	-9	·	·	·
COc1ccc(CCNC(=O)c2ccc3c(c2)OCO3)cc1	64*	3	5785	2	1	-2	2
CC(CC(=O)NC1CCSC1=O)c1ccccc1 (stereo not drawn)	-2	-2	11715	-13	·	·	·
COC(=O)c1ccc(CNC(=O)CCc2c[nH]c3ccccc23)cc1	4	10	3982	81*	0	6	1
C=CCNC(=O)/C(C#N)=C/c1c(N2CCN(c3ccc(OC)cc3)CC2)nc2c(C)cccn2c1=O	0	-5	3845	-17	·	·	·
COc1ccc(OC)c(Nc2nc(NCCCN(C)C)nc(N)c2[N+](=O)[O-])c1	1	31*	3678	?	1	-5	-3
COCCCn1c(N)c(C(=O)Nc2ccccc2)c2nc3ccccc3nc21	-4	2	3998	?	·	·	·
CCCCc1ccc(NC(=O)CN(C)CC(=O)Nc2ccccc2Cl)cc1	0	-8	3575	21	·	·	·
NS(=O)(=O)c1ccc(CCNC2CC(=O)N(CCc3ccccc3)C2=O)cc1 (stereo not drawn)	6	52*	7354	158*	1	1	4
CSc1ccccc1NC(=O)Nc1cccc(Cl)c1C	0	2	3467	-3	·	·	·
CC(=O)Nc1ccc(Nc2nc(C(F)(F)F)nc3c2nnn3Cc2ccccc2Cl)cc1	0	-4	3692	-24	·	·	·
O=[N+]([O-])c1ccc(N(c2ccccc2)c2ccccc2)cc1	58*	47*	21531*	24	21	10	16
CNC(=S)N1N=C(c2cccs2)CC1c1ccc(F)cc1 (stereo not drawn)	0	6	3676	50*	1	-3	-2
O=C(CCN1CCOCC1)c1ccc(Br)cc1	6	-4	4225	40*	0	-5	-1
Cn1cccc1Cc1nnc(SCC(=O)NCc2ccccc2Cl)n1-c1ccc(F)cc1	-1	0	4738	-4	·	·	·
O=C(Nc1ccccc1F)c1ccco1	-1	-3	9353	-16	·	·	·
COc1ccc(CNC(=O)N[C@@H](Cc2c[nH]c3ccccc23)C(=O)O)cc1	5	9	2964	77*	-1	2	0
